This is an account of results in PubChem BioAssay AID2314 (National Center for Advancing Translational Sciences (NCATS), 2010).

Out of some 300,000 compounds screened, about 37,000 (12%) were called active. This is one part of a sample in which actives are shown more often than they occur. No stated cut-off is given here; in the data, active means max response mostly above about 13% (no sharp cut-off); inactive means mostly below about 14%.

The test can be described thus: Cycloheximide Counterscreen for Small Molecule Inhibitors of Shiga Toxin. Further: read at 38.3 µM for the half of the compounds with a filed dose; 0% is about no effect. The conditions noted are these: cell reporter, cycloheximide protein synthesis inhibition counterscreen; active compounds read high. Background: Counterscreens check selectivity or assay interference.
In the case of `O=C(NCc1ccc2c(c1)OCO2)c1cc2c(s1)CS(=O)(=O)C2`, the max response was -5.16% (inactive).
Under `CCNc1c(NS(=O)(=O)c2ccc(C3CCCCC3)cc2)c(=O)oc2ccccc12` stands -5.65% (inactive); under `CC(=O)Nc1ccc(N2CCOCC2)c(C(=O)Nc2cccc(C)c2)c1`, -4.06% (inactive).
Under `Cc1c(NC(=O)c2cccnc2)c(=O)n(-c2ccccc2)n1C` stands -2.61% (inactive); under `COc1cccc(N(CC(=O)NC2CCCCCC2)S(=O)(=O)c2ccccc2)c1`, 1.89% (inactive); under `CN(Cc1c(F)cccc1Cl)S(=O)(=O)c1cccs1`, -2.55% (inactive).
In the case of `CC(=O)Oc1ccc2c(C)c(CC(C)O)c(=O)oc2c1` (centres undefined), the max response is -8.36% (inactive).
In the case of `O=c1c(-c2ccccc2Cl)c[nH]n1-c1ccccc1`, the max response was 8.14% (inactive).
Take `Cc1nn(-c2ccccc2)c2c1c(C)c(CCC(=O)NCC1CCCO1)c(=O)n2C` (centres undefined): the max response was -2.56% (inactive).
Under `CN(CC(=O)Nc1ccccc1C(F)(F)F)C(=O)Cc1ccccc1F` stands -1.32% (inactive); under `O=C(CCCOc1ccc(Cl)cc1Cl)NNC(=O)C1CCC1`, 3.02% (inactive); under `CC(CC(=O)N1CCN(S(=O)(=O)c2ccccc2)CC1)n1cncn1` (centres undefined), -1.89% (inactive).
Consider `O=C(CN1C(=O)c2ccccc2C1=O)NCc1ccc(C(=O)O)cc1`, for which the max response is -4.14% (inactive).
As for `CCn1c(SCC(=O)NC2CC2)nnc1-c1ccncc1`, the max response was 5.06% (inactive).
The result for `O=C(CSc1nnnn1-c1ccc(O)cc1)c1ccc(F)cc1` reads 23.5% (active); that for `COc1ccc(/C=N/OCC(=O)N(Cc2ccccc2)c2ccccc2C(=O)O)cc1`, -1.3% (inactive); that for `CC(C)=CCCC(C)CN1CCC(n2nccc2NC(=O)c2ccccc2)CC1` (centres undefined), -5.01% (inactive).
Under `Cc1n[nH]c(=O)n1-c1ccc(Oc2ccccc2)cc1` stands 16.2% (active); under `CN(C)c1ccc(C(=S)N2CCN(C(=S)Nc3ccc(Cl)cc3)CC2)cc1`, -2.08% (inactive).
In the case of `S=c1[nH]nc(-c2cc(-c3ccccc3)n[nH]2)n1/N=C/c1c2ccccc2cc2ccccc12`, the max response is -3.32% (inactive).
Take `Cc1ccccc1N1CCN(CCCN2C(=O)C3CCCCN3C2=O)CC1` (centres undefined): the max response was -0.589% (inactive).
Take `CC(C)N(Cc1ccccc1)C(=O)COC(=O)c1cnccn1`: the max response was -3.2% (inactive).
Regarding `Cc1cccc(N2CCN(C(=O)c3cccc(S(=O)(=O)N4CCc5ccccc5C4)c3)CC2C)c1` (centres undefined), the max response is 1.1% (inactive).
As for `COc1cccc(NC(=O)Cn2cnc3sc(C)c(S(=O)(=O)N4CCN(C)CC4)c3c2=O)c1`, the max response was -1.26% (inactive).
Under `Cc1ccc(C)c(N2CCN(C(=O)CCc3nc4ccccc4[nH]3)CC2)c1` stands -4.18% (inactive); under `CCc1ccc(OCC(=O)OC(C)C(=O)NC2CC2)cc1` (centres undefined), -3.17% (inactive).
The result for `COc1ccc(/C=C/C2=CC(C)(C)NC(=S)N2)c(OC)c1` reads 5.95% (inactive).
For the molecule `C/C(=N\NC(=S)NC1CCCCC1)c1ccc(C)o1`, the max response is 26.6% (inactive).
On to `O=C(N/N=C/c1ccccn1)c1cccnc1`, for which the max response was 17.5% (active).
On to `COc1ccc(Nc2cc(Sc3ccc(OC)cc3)ncn2)cc1`, for which the max response was 12.3% (inactive).
The result for `CCOC(=O)c1ccccc1NC(=O)CSc1nc2ccccc2c(=O)[nH]1` reads -3.39% (inactive); that for `CNc1nc(Nc2ccc(C)c(Cl)c2)nc(N)c1[N+](=O)[O-]`, 32.5% (active); that for `Cc1ccc(SC(=O)COc2ccc(C)c(C)c2)cc1`, -5.87% (inactive).
The result for `COc1ccc(S(=O)(=O)N2CCN(C)CC2)c(C)c1` reads -3.62% (inactive); that for `C/C(=N\NS(=O)(=O)c1ccc(Br)cc1)c1cccs1`, -1.14% (inactive).
The result for `N=c1oc2ccccc2cc1C(=O)NCc1ccccc1` reads 41.3% (active).
As for `COc1cc(SC)ccc1C(=O)Nc1cc(C)ccn1`, the max response was 40.1% (active).
Under `CCOc1ccc(C(=O)Nc2cccc(-c3ccc4nncn4n3)c2)cc1` stands -0.39% (inactive).
As for `CCc1nnc(NC(=O)CCC(=O)N2CCN(c3cc(C)ccc3C)CC2)s1`, the max response was -5.72% (inactive).
The result for `CCOC(=O)CSc1nc(C)c(Oc2ccc(Cl)cc2Cl)c(=O)[nH]1` reads -0.833% (inactive).
The result for `COc1ccccc1N1CCN(S(=O)(=O)c2ccc3c(c2)NC(=O)CS3)CC1` reads 5.75% (inactive); that for `COc1ccc2[nH]c(=O)c(-c3noc(-c4ccc(F)cc4)n3)cc2c1`, 41% (active).
As to `CCn1c(=O)c2ccccc2n(CC(=O)N2CCCc3ccccc32)c1=O`, the max response was -2.55% (inactive).
For the molecule `CCOC(=O)c1[nH]c2c(c1-c1ccccc1)C(=O)CC(c1ccc(Cl)cc1)C2` (centres undefined), the max response is 5.07% (inactive).
The result for `Cc1nc2nc(SCC(=O)Nc3cccc(F)c3)[nH]c2cc1Br` reads 1.17% (inactive); that for `CC(C)(C)NCCCOc1ccc(Cl)cc1C(C)(C)C`, -3.93% (inactive).
For `Cc1cccc2c1-c1sc(C(=O)NCCCN3CCc4ccccc4C3)cc1CO2`, the max response is 1.19% (inactive).
Under `COc1ccc(C(=O)NNC(=O)c2cnccn2)cc1[N+](=O)[O-]` stands 1.13% (inactive).
Turning to `Oc1ccc(Br)cc1/C=N/Nc1ccccn1`, the max response was 41.6% (active).
Under `CCOc1ccc(C(O)Cc2nc3ccccc3n2C)cc1` (centres undefined) stands 22.1% (active); under `O=C(c1cc(COc2cccc(C(F)(F)F)c2)on1)N1CCSCC1`, -0.615% (inactive); under `Cc1cccc(-n2c(O)c(/C=N/N3CCOCC3)c(=O)[nH]c2=S)c1`, -8.26% (inactive).
Under `N#CCSc1nc(-c2ccccc2)nc2ccc(F)cc12` stands -2.28% (inactive); under `COc1ccc(NS(=O)(=O)c2ccc3oc(SCC(N)=O)nc3c2)cc1`, -2.16% (inactive).
Regarding `COc1cccc(NC(=S)NCc2ccco2)c1`, the max response is 18.2% (active).
Under `CCCc1nnc(NC(=O)c2cc(OC)cc(OC)c2)s1` stands 8.3% (inactive); under `Cc1ccc(S(=O)(=O)c2c[nH]c3ccc(C)cc3c2=O)cc1`, -2.63% (inactive); under `COc1ccc(-c2[nH]ncc2CN(C)Cc2cc(C)[nH]n2)c(F)c1`, 7.91% (inactive).
For `CC1=C[C@H]2Cc3cc(C)cc(C)c3S(=O)(=O)[C@@H]2C=C1`, the max response was -2.12% (inactive).
Under `COc1cc(NC(=O)CCS(=O)(=O)c2ccc3c(c2)oc(=O)n3C)cc(OC)c1` stands -9.36% (inactive); under `Cc1cc(OCCOc2cccc3cccnc23)c(C)cc1Cl`, 2.3% (inactive).
Under `Cc1nn(-c2ccccc2)c(Cl)c1/C=N/NC(=O)c1nn(C)cc1[N+](=O)[O-]` stands 30.2% (active); under `CS(=O)(=O)c1ccc2nc(NC(=O)CN3CCCCCC3)sc2c1`, -1.48% (inactive); under `CCOC(=O)/C(N=Nc1cc(C(=O)O)cc(C(=O)O)c1)=C(\O)CCl`, -1.38% (inactive).
Consider `O=C(Nc1sc2c(c1C(=O)O)CCC2)c1ccccc1F`, for which the max response is -2.19% (inactive).
Under `COC(=O)C1(CCSC)NC(c2ccc(OC)cc2OC)C2C(=O)N(c3cccc(C(C)=O)c3)C(=O)C21` (centres undefined) stands -3.66% (inactive).
Regarding `O=C(/C=N/O)Nc1ccccc1`, the max response is -2.41% (inactive).
Regarding `CCNc1nc(NCC)nc(N/N=C/c2ccc(O)c(OC)c2)n1`, the max response is 7.49% (inactive).
As for `N/C(=N\OC(=O)Nc1ccc(Cl)c(Cl)c1)c1ncc(C(F)(F)F)cc1Cl`, the max response is -4.62% (inactive).
The result for `COc1cc(OC)cc(C(=O)Nc2ncc3c(n2)CC(C)(C)CC3=O)c1` reads 9.17% (inactive); that for `CCN(CC)c1ccc(C(=O)N/N=C/c2ccc(N3CCOCC3)cc2)cc1`, -3.32% (inactive).
Under `O=C(/C=C/c1ccc(Cl)cc1Cl)NCc1ccco1` stands 34.8% (active).
As for `Cc1ccc(S(=O)(=O)N2CCC(=O)N([C@H](COCc3ccccc3)Cc3ccccc3)CC2)cc1`, the max response was 7.08% (inactive).
The result for `CC(C)CC(=O)NC(=S)NNC(=O)c1cccc([N+](=O)[O-])c1` reads 4.5% (inactive); that for `Cc1[nH]c2ccccc2c1C(=O)COC(=O)C(C)C`, 17.9% (active).
Under `CC(C)c1nc(SCC(=O)Nc2cccc(C(=O)O)c2)c2c3c(sc2n1)CCCC3` stands 2.36% (inactive); under `CCc1ccc(NC(=O)CN2C(=O)COc3ccc(S(=O)(=O)N4CCCC4)cc32)cc1`, -7.9% (inactive); under `COc1ccccc1OCCOc1ccc(/C=C2\C(=N)N3N=C(C)SC3=NC2=O)cc1`, -1.22% (inactive).
Under `CC1CCN(C(=O)/C(=C\c2ccccc2F)NC(=O)c2ccccc2)CC1` stands 8.12% (inactive).
As for `O=c1oc(-c2ccco2)nc2sc3c(c12)CCCCC3`, the max response was 15% (active).
With `Cc1cc(C)nc(N2CCN(c3ncnc4c3oc3ccccc34)CC2)n1`, the max response is 10.4% (inactive).
Under `O=C(Nn1c(-c2ccccc2)nc2ccccc2c1=O)c1ccc([N+](=O)[O-])cc1` stands 1.01% (inactive); under `CCCCNC(=O)CCNC(=O)c1ccc(C(C)(C)C)cc1`, 5.17% (inactive).
Regarding `COCC1CCN(C(=O)C2CCC(=O)N(Cc3cccc(C(F)(F)F)c3)C2)CC1` (centres undefined), the max response was 29.7% (active).
The result for `Cc1cc(OCc2cc(C(=O)NCc3cc(C(C)C)no3)no2)cc(C)c1Cl` reads 72.4% (active); that for `Cc1ccccc1Nc1c([N+](=O)[O-])ccc2nonc12`, 0.319% (inactive); that for `NC(=O)Cn1cc(/C=N\NS(=O)(=O)c2ccccc2)c2ccccc21`, -1.04% (inactive).
The result for `O=C(NCc1ccco1)c1nn2cccnc2c1Cl` reads 7.86% (inactive); that for `Nc1ccccc1C(=O)NC1CCCCNC1=O` (centres undefined), -3.17% (inactive).
Under `COc1ccc(OCC(=O)NNC(=O)c2cccc(C)c2)cc1` stands -1.89% (inactive); under `Cc1ccc(-c2ccc(/C=C(\C#N)C(N)=S)o2)c([N+](=O)[O-])c1`, 16% (active); under `CSc1nnc(C2CCCN(CC(=O)Nc3ccccc3N3CCOCC3)C2)n1C(C)C` (centres undefined), -6.84% (inactive).
For the molecule `COc1ccc(NS(=O)(=O)c2cc(NC(=O)C3CCCCC3)ccc2N2CCOCC2)cc1`, the max response is -4.24% (inactive).
Under `COc1ccc(NC(=O)CCCNC(=O)Cn2cnc3sc4c(c3c2=O)CCCC4)cc1OC` stands -1.82% (inactive).
